Source: PubChem
GALK inh: galactokinase (human) inhibition. 270,000 compounds, 0.007% hits. Potency, µM (series often up to 57.5 µM), inactives show at the top dose activity change, negative = inhibition, most hits filed as inhibitors. Purified GALK, Kinase-Glo residual ATP luminescence. P51570. AID 1868; note: % is set by controls: 0 for no effect and ±100 for the full control effect
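The enzyme phosphorylates galactose (100 uM) using ATP (35 uM); inhibition is detected as higher residual ATP, quantified by bioluminescence after 1 h reaction at room temperature, pH 8.0.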
A549 viability: counter-screen for Nrf2 inhibitors: cytotoxicity in A549 cells; A549 ARE-Fluc cells, CellTiter-Fluor viability, 18-24 h; 390,000 compounds, 0.16% hits; Potency, µM (series often up to 46 µM), for the others: top-dose activity change, negative = cytotoxicity, hits mostly inhibitors; note: % is set by controls: 0 for no effect and ±100 for the full control effect
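Cytotoxicity counterscreen: CellTiter-Fluor fluorescence was measured in A549 ARE_Fluc cells after 18-24 h of compound exposure in a concentration series. The subsequent BugLite luminescent read reports ARE-luciferase activity.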
rTrxR1 inhibitor: rat TrxR1 inhibition. O89049. recombinant rTrxR1, NADPH fluorescence consumption, selenite substrate. Potency, µM (top dose mostly 114 µM), for inactives: at the top dose activity change, negative = inhibition, hits mostly inhibitors. 390,000 compounds, 1% hits; note: % is set by controls: 0 for no effect and ±100 for the full control effect; nearly all actives have a fitted effect of over 65% in size
Target sequence (O89049 whole entry, looked up): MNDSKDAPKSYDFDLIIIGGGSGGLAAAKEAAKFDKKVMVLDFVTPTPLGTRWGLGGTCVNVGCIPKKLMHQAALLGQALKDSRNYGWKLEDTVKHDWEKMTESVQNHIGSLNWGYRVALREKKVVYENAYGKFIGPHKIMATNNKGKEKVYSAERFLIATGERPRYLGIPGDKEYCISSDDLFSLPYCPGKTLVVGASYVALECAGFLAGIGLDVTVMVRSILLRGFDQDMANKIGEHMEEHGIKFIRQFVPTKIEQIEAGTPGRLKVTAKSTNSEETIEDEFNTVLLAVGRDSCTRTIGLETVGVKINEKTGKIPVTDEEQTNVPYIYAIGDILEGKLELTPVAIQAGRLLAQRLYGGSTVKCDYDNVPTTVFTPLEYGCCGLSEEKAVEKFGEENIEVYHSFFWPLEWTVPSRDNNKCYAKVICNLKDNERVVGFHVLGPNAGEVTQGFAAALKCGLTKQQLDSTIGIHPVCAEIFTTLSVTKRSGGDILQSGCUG
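Rat TrxR1 (90 nM in the dispensed reagent) was pre-reduced with 400 uM NADPH for 5 min at room temperature, then incubated with compound for 15 min. After 400 uM selenite was added, NADPH fluorescence (Ex 340/Em 450 nm) was followed for 8 min.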
Nrf2 activator: activators of Nrf2 (ARE) signaling | AREc32 ARE-luciferase reporter (MCF7-derived line), luminescence, 24 h | 410,000 compounds, 0.31% hits | Potency, µM (titrated, usually from 46.1 µM), for inactives: top-dose activation, hits mostly activators; note: % of control where 0% means no effect; nearly all actives have a fitted effect of over 65% in size
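Luminescent ARE reporter assay in AREc32_Fluc cells: overnight plating at 37 deg C, 24 hr compound incubation, Steady-Glo added, 30 min RT before reading.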
TrxR1 substrate: substrates of rat thioredoxin reductase 1; 390,000 compounds, 0.01% hits; AID 588456; O89049; Potency, µM (titrated, usually from 114 µM), inactives show top-dose activity change, negative = substrate turnover; purified TrxR1 substrate turnover, NADPH consumption readout; note: % is set by controls: 0 for no effect and ±100 for the full control effect; nearly all actives have a fitted effect of over 50% in size
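Rat TrxR1, dispensed at 90 nM, was prereduced with 400 uM NADPH (final) for 5 min at ~22 deg C, then incubated with compound 15 min before 400 uM selenite. A first-read NADPH fluorescence drop versus no-compound background flagged substrates.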
Nrf2 inh: blocks Nrf2 signaling; Potency, µM (top dose mostly 46 µM), for inactives: top-dose activity change, negative = inhibition, usual class: inhibitors; 360,000 compounds, 2.1% hits; A549 ARE-Fluc reporter, luciferase luminescence, 18-24 h; note: % is set by controls: 0 for no effect and ±100 for the full control effect; nearly all actives have a fitted effect of over 60% in size
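Quantitative HTS in A549 cells stably bearing an antioxidant response element-firefly luciferase construct. Inhibition of Nrf2-driven transcription was scored by luminescence after 18-24 h of compound exposure at 37 °C.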
Starred values were filed as active, the others as inactive; ? = inconclusive; . = no result shown; [ ] = remark or other dose. This is a sample that favours compounds with a hit; in the whole collection about 3% have one here. Calls come from the whole dose curve; as a rule, active = well fitted curve in the direction sought with a large enough effect; inconclusive = small, poorly fitted or top-dose-only effect, or another doubt; inactive = no such curve, though single readings can be large; an effect the other way counts as inactive or inconclusive. Potency is the fitted concentration of half-maximal effect.

SMILES	GALK inh	A549 viability	rTrxR1 inhibitor	Nrf2 activator	TrxR1 substrate	Nrf2 inh
CCOc1ccc(C(=O)NC2C(=O)N3C(C(=O)O)=C(COC(C)=O)CSC23)cc1OCC (centres undefined)	.	-16.6%	56.2µM*	8.9%	-5.5%	?
CCCC(=O)NC(=S)Nc1ccc(S(=O)(=O)Nc2ccc(OCC)cc2)cc1	0.2%	18.4µM*	?	2.9%	-2.6%	7.31µM*
COc1ccc(S(=O)(=O)c2cn(CC(=O)Nc3ccccc3)c3ccc(Cl)cc3c2=O)cc1	.	1.2%	8.6%	-0.7%	2.3%	2.8%
Cc1cc(C)n2nc(/C(C#N)=C/c3ccccn3)c(C#N)c2n1	-1.7%	-19.0%	?	7.94µM*	-4.4%[57.1 µM]	-27.0%
CCCCOC(=O)c1ccc(NC2=NS(=O)(=O)c3ccccc32)cc1	.	3.9%	21.7%	0.2%	4.6%	12.9%
Cn1c(SCC(N)=O)nc2c([nH]c3ccccc32)c1=O	.	15.7%	30.1%[57.1 µM]	9.0%	9.2%[57.1 µM]	.
CCC(C)c1ccc(OCC(=O)Nc2cccc(-c3nc4ncccc4o3)c2)cc1 (centres undefined)	.	-7.4%	27.5%	-2.0%	11.2%	?
O=C(NC(=S)NCc1ccccc1)c1ccccc1F	-0.5%	-2.8%	-8.3%	2.4%	-3.9%	8.6%
C#CC[N+](C)(C)CC#Cc1ccc(Cl)cc1	-1.3%	-13.0%	-60.3%	-1.0%	-0.7%	-25.6%
Cc1c(Cl)cccc1-n1ncc(C(=O)N2CCN(C)CC2)c1C1CCN(C(=O)OC(C)(C)C)CC1	.	5.4%	21.9%	-0.9%	5.8%	28.1%
CC1(C)CC2(CC(c3ccccc3F)c3ccc(O)c(O)c3O2)NC(=S)N1 (centres undefined)	5.8%	-24.6%	2.82µM*	1.1%	9.8%[57.1 µM]	-18.4%
CCC(CO)Oc1cc(NCc2ccccc2)c2ncn(C(C)C)c2c1 (centres undefined)	.	0.5%	-52.1%	-5.2%	-6.9%[57.1 µM]	0.0%
O=C(Nc1cc(C(F)(F)F)ccc1Cl)c1noc2c1CCCCC2	.	12.5%	14.4%	3.9%	1.8%	1.6%
O=S(=O)(Nc1nc2ccccc2nc1N1CCN(c2ccccc2F)CC1)c1ccc(Cl)cc1	2.6%	?	-10.0%	-0.6%	-4.3%	23.1µM*
COc1ccccc1CNC(=O)c1ccc(-c2nc(CS(=O)(=O)c3ccc(C)cc3)c(C)o2)cc1	.	-0.8%	30.2%	2.3%	17.5%	-8.7%
CC(=O)NCCNc1nc2cc(-c3ccccc3)sc2c(=O)n1C	.	.	.	1.2%	.	.
O=C(CCl)N1c2ccccc2Oc2ccc3ccccc3c21	.	-15.8%	2.51µM*	2.2%	8.1%	-7.2%
CCOC(=O)N1CCN(C(=O)c2ccc3nc(SCc4ccc(F)cc4)n(C)c3c2)CC1	9.3%	-4.4%	-0.4%	3.3%	-2.5%	16.4µM*
COc1ccc(C2=NS(=O)(=O)N(C)C(C(=O)N3CCc4ccccc4C3)=C2)cc1OC	.	-27.9%	19.8%[57.1 µM]	4.3%	9.7%[57.1 µM]	14.6µM*
O=C(c1ccc(S(=O)(=O)Nc2cccc(C(F)(F)F)c2)cc1)N1CCOCC1	3.8%	-3.5%	10.9%	-0.2%	-0.6%	?
CC1CCN(CC(CS(=O)(=O)c2ccc([N+](=O)[O-])cc2)N2CCC(C)CC2)CC1 (centres undefined)	3.6%	?	?	2.6%	2.1%	23.1µM*
CCOC(=O)C(=O)Nc1c(C(=O)Nc2cccc(F)c2)oc2ccccc12	.	0.6%	4.8%	-0.3%	7.2%	13.0%
COc1ccc2c(c1)CCc1c(C(=O)N3CCOCC3)noc1-2	0.5%	-11.9%	20µM*	-0.4%	-1.9%	19.7%
CCOC(=O)c1cc(-c2ccc(C)cc2)n(CCC(=O)Nc2ccc(OC)c(OC)c2)c1C	.	-12.7%	19.2%	-0.9%	-0.9%	18.4µM*
CCN(CC)c1ccc2cc(-c3nc(-c4ccccc4)no3)c(=O)oc2c1	.	21.0%	19.2%[57.1 µM]	-0.7%	0.9%[57.1 µM]	.
SMILES	GALK inh	A549 viability	rTrxR1 inhibitor	Nrf2 activator	TrxR1 substrate	Nrf2 inh
CCc1ccc2c(c1)NC(c1cccnc1)=NC(c1ccc(C(C)(C)C)cc1)=N2	.	?	13.1%	-0.2%	-13.2%	?
O=C(Cn1nnc(-c2ccc(CN3CCOCC3)cc2)n1)Nc1nc(-c2ccccc2)cs1	1.0%	-0.9%	12.8%[57.1 µM]	2.1%	8.0%[57.1 µM]	16.4µM*
CCOc1ccccc1C(=O)Nc1cc2c(cc1N1CCCCC1)n(C)c(=O)n2C	.	?	?	3.8%	15.6%	23.1µM*
Nc1cccc2c1C(=O)N(C(=O)/C=C/c1cccc(Br)c1)C2=O	-12.6%	1.5%	20µM*	6.5%	8.5%	-10.2%
Cc1cccc(N/C=C/c2onc(C)c2[N+](=O)[O-])c1	-3.8%	-4.9%	35.3%	?	10.8%	?
COc1ccc(-c2nc(Cn3c(SCc4ccccc4F)nc4cccnc43)c(C)o2)cc1	.	-24.8%	-0.9%	-1.1%	-0.8%	?
O=C(O)CN1C(=O)C=CC1=O	.	.	.	-1.0%	.	.
CCn1c(SCC(=O)Nc2cccc(NC(C)=O)c2)nnc1-c1ccco1	7.4%	-3.7%	-8.6%[57.1 µM]	-0.1%	8.8%[0.0914 µM]	-22.3%
CCN(CC)c1ccc(/C=N/NC(=O)c2cccc(S(=O)(=O)Nc3ccccc3OC)c2)c(O)c1	1.4%	-18.7%	20.0%[57.1 µM]	-0.9%	1.0%[57.1 µM]	23.1µM*
O=C(COc1ccccc1[N+](=O)[O-])Nc1cc(-c2nc3cc(Cl)ccc3o2)ccc1Cl	.	-0.6%	21.6%	0.1%	-1.1%	-2.9%
COc1ccccc1CNc1ncnc2c1c(-c1ccccc1)cn2-c1cccc(C)c1	.	14.3%	7.3%[57.1 µM]	3.6%	-4.0%[57.1 µM]	.
O=C(O)COc1ccc2c(c1)O/C(=C\c1cccs1)C2=O	.	?	-14.5%	-1.6%	-13.6%	-14.9%
Cc1nnc(NC(=O)c2nc(S(=O)(=O)Cc3ccccc3C)ncc2Cl)s1	2.7%	-7.3%	50.1µM*	6.0%	7.2%	?
CCOc1ccc(C(=O)C(CCC(CN(C)C)C(=O)c2ccc(OCC)cc2)CN(C)C)cc1 (centres undefined)	-0.2%	?	2.82µM*	?	-10.0%	?
O=C(COc1ccccc1[N+](=O)[O-])N/N=C/c1ccccn1	-1.8%	-7.7%	13.6%	11.2µM*	-1.7%	4.1%
O=C(NCc1ccccc1)c1nnc(Cc2cccc(F)c2)o1	.	7.4%	16.6%	-0.1%	4.9%	-16.6%
COc1ccc(C2CC(=O)c3c(C)nc(N4CCN(Cc5ccccc5)CC4)nc3C2)cc1OC (centres undefined)	1.9%	.	-16.4%	0.0%	3.4%	18.4µM*
COc1ccc(-c2cc(-c3c(O)c(OC)c4occc4c3OC)[nH]n2)cc1	-1.5%	?	-13.2%[57.1 µM]	4.5%	-0.7%[57.1 µM]	?
O=C(O)c1ccccc1SC1=NS(=O)(=O)c2ccccc21	.	-1.5%	.	.	.	-3.3%
Cc1cccc(NC(=O)CSc2nnc(NC(=O)Nc3ccccc3)s2)c1C	.	8.5%	13.8%[57.1 µM]	3.6%	-3.0%[57.1 µM]	.
